{"source": "PubChem BioAssay (NCATS)", "key": {"CRL-7250": {"test_system": "CRL-7250", "assay": "Cytotoxic Profiling of Annotated Libraries Using Quantitative High-Throughput Screening (AID 1296008); as to max response: % is scaled to controls: 0 for no effect and ±100 for the full control effect", "details": "Five cell lines viability, CellTiter-Glo ATP luminescence, 48-72 h; max response: active compounds read low", "method_in_brief": "(§1)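 Cells exposed to compounds for 48 or 72 hr at 37 degrees Celsius. Viability read as ATP-coupled luminescence with CellTiter-Glo after 10 min at room temperature.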"}, "HaCat": {"test_system": "HaCat", "assay": "Cytotoxic Profiling of Annotated Libraries Using Quantitative High-Throughput Screening (AID 1296008)", "details": "Five cell lines viability, CellTiter-Glo ATP luminescence, 48-72 h; max response: active compounds read low", "method_in_brief": "as §1"}, "KB-3-1": {"test_system": "KB-3-1", "assay": "Cytotoxic Profiling of Annotated Libraries Using Quantitative High-Throughput Screening (AID 1296008)", "details": "Five cell lines viability, CellTiter-Glo ATP luminescence, 48-72 h; max response: active compounds read low", "method_in_brief": "as §1"}, "HEK293": {"test_system": "HEK293", "assay": "Cytotoxic Profiling of Annotated Libraries Using Quantitative High-Throughput Screening (AID 1296008)", "details": "Five cell lines viability, CellTiter-Glo ATP luminescence, 48-72 h; max response: active compounds read low", "method_in_brief": "as §1"}, "GB4": {"test_system": "GB4", "assay": "qHTS profiling for inhibitors of Plasmodium falciparum proliferation (AID 504749)", "details": "P. falciparum in erythrocytes, SYBR Green DNA, 72 h; series mostly up to 28.7 µM", "method_in_brief": "(§2)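 P. falciparum-infected erythrocytes (0.3% parasitemia, 2.5% hematocrit) incubated with compound 72 h at 37 C, 5% CO2. Parasite DNA detected by SYBR Green after lysis, overnight at room temperature; normalised to 0.29 uM artemisinin and DMSO.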"}, "HB3": {"test_system": "HB3", "assay": "qHTS profiling for inhibitors of Plasmodium falciparum proliferation (AID 504749)", "details": "P. falciparum in erythrocytes, SYBR Green DNA, 72 h; series mostly up to 28.7 µM", "method_in_brief": "as §2"}, "ICS": {"test_system": "ICS", "assay": "qHTS profiling for inhibitors of Plasmodium falciparum proliferation (AID 504749)", "details": "P. falciparum in erythrocytes, SYBR Green DNA, 72 h; series mostly up to 28.7 µM", "method_in_brief": "as §2"}, "JCK": {"test_system": "JCK", "assay": "qHTS profiling for inhibitors of Plasmodium falciparum proliferation (AID 504749)", "details": "P. falciparum in erythrocytes, SYBR Green DNA, 72 h; series mostly up to 28.7 µM", "method_in_brief": "as §2"}, "PC15": {"test_system": "PC15", "assay": "qHTS profiling for inhibitors of Plasmodium falciparum proliferation (AID 504749)", "details": "P. falciparum in erythrocytes, SYBR Green DNA, 72 h; series mostly up to 28.7 µM", "method_in_brief": "as §2"}, "PC49": {"test_system": "PC49", "assay": "qHTS profiling for inhibitors of Plasmodium falciparum proliferation (AID 504749)", "details": "P. falciparum in erythrocytes, SYBR Green DNA, 72 h; series mostly up to 28.7 µM", "method_in_brief": "as §2"}, "SC27B": {"test_system": "SC27B", "assay": "qHTS profiling for inhibitors of Plasmodium falciparum proliferation (AID 504749)", "details": "P. falciparum in erythrocytes, SYBR Green DNA, 72 h; series mostly up to 28.7 µM", "method_in_brief": "as §2"}, "TAB113": {"test_system": "TAB113", "assay": "qHTS profiling for inhibitors of Plasmodium falciparum proliferation (AID 504749)", "details": "P. falciparum in erythrocytes, SYBR Green DNA, 72 h; series mostly up to 28.7 µM", "method_in_brief": "as §2"}}, "note": "Where “and” joins values, the source holds several entries; their conditions need not be identical. Equal entries are not always repeated. Inconclusive results are not listed. A structure can be active in one record and inactive in another. A number with no mark means an inactive call. Calls of active or inactive are those of the source. Calls follow the shape of the dose curve; as a rule, active = well fitted inhibition curve with a large enough effect; inconclusive = small, poorly fitted or top-dose-only effect; inactive = flat fitted curve, though single readings scatter. Also: nearly all actives have a fitted effect of over 60% in size. Potency is read from the fitted curve at half-maximal effect."}
{"smiles": "COc1ccc(-c2coc3cc(O)cc(O)c3c2=O)cc1", "values": [{"measurement": "max response", "setting": "CRL-7250", "result": 1.69, "unit": "%"}, {"measurement": "max response", "setting": "HaCat", "result": 1.1, "unit": "%"}, {"measurement": "outcome", "setting": "KB-3-1", "result": "inactive"}]}
{"smiles": "C[C@H](NC(=O)c1sccc1OCc1ccc(Cl)cc1)c1ccccc1", "values": [{"measurement": "Potency", "setting": "CRL-7250", "result": "29.6 µM (active)"}, {"measurement": "Potency", "setting": "HEK293", "result": "16.6 µM (active)"}, {"measurement": "Potency", "setting": "KB-3-1", "result": "20.9 µM (active)"}]}
{"smiles": "N[C@@]1(C(=O)O)CS(=O)(=O)[C@H]2[C@H](C(=O)O)[C@H]21", "values": [{"measurement": "max response", "setting": "CRL-7250", "result": -30.1, "unit": "%"}, {"measurement": "outcome", "setting": "HaCat", "result": "inactive"}, {"measurement": "max response", "setting": "KB-3-1", "result": -18.8, "unit": "%"}]}
{"smiles": "Cn1cc(C=C2C(=O)Nc3cccnc32)c2ccccc21", "values": [{"measurement": "max response", "setting": "CRL-7250", "result": -3.71, "unit": "%"}, {"measurement": "max response", "setting": "HaCat", "result": -0.233, "unit": "%"}, {"measurement": "max response", "setting": "KB-3-1", "result": 5.23, "unit": "%"}]}
{"smiles": "N#CC1(c2ccc(NC(=O)c3cccnc3NCc3ccncc3)cc2)CCCC1", "values": [{"measurement": "max response", "setting": "CRL-7250", "result": -26.7, "unit": "%"}, {"measurement": "outcome", "setting": "HaCat", "result": "inactive"}, {"measurement": "max response", "setting": "KB-3-1", "result": -11.6, "unit": "%"}]}
{"smiles": "COC(=O)N[C@H](C(=O)N1CCC[C@@H]1c1ncc(-c2ccc(-c3ccc(-c4cnc([C@@H]5CCCN5C(=O)[C@@H](NC(=O)OC)C(C)C)[nH]4)cc3)cc2)[nH]1)C(C)C", "values": [{"measurement": "outcome", "setting": "CRL-7250", "result": "inactive"}, {"measurement": "outcome", "setting": "HaCat", "result": "inactive"}, {"measurement": "max response", "setting": "KB-3-1", "result": 1.64, "unit": "%"}]}
{"smiles": "CC(=O)OC1C(C)OC(Oc2c(-c3ccc(O)cc3)oc3cc(O)cc(O)c3c2=O)C(O)C1OC(C)=O", "note": "(stereo not drawn)", "values": [{"measurement": "max response", "setting": "CRL-7250", "result": -21.1, "unit": "%"}, {"measurement": "max response", "setting": "KB-3-1", "result": 7.1, "unit": "%"}]}
{"smiles": "CCC(=O)O[C@]1(C(=O)CO)CC[C@H]2[C@@H]3CCC4=CC(=O)CC[C@]4(C)[C@@H]3CC[C@@]21C", "values": [{"measurement": "Potency", "setting": "CRL-7250", "result": "13.2 µM (active)"}, {"measurement": "max response", "setting": "HaCat", "result": -31, "unit": "%"}, {"measurement": "max response", "setting": "KB-3-1", "result": 0.702, "unit": "%"}]}
{"smiles": "CC=CC[C@@H](C)C(=O)[C@H]1C(=O)N[C@@H](C(C)C)C(=O)N(C)CC(=O)N(C)[C@@H](CC(C)C)C(=O)N[C@@H](C(C)C)C(=O)N(C)[C@@H](CC(C)C)C(=O)N[C@@H](C)C(=O)N[C@H](C)C(=O)N(C)[C@@H](CC(C)C)C(=O)N(C)[C@@H](CC(C)C)C(=O)N(C)[C@@H](C(C)C)C(=O)N1C", "values": [{"measurement": "max response", "setting": "CRL-7250", "result": -6.35, "unit": "%"}, {"measurement": "max response", "setting": "HaCat", "result": -21.7, "unit": "%"}, {"measurement": "max response", "setting": "KB-3-1", "result": -1.28, "unit": "%"}]}
{"smiles": "Clc1cc(Cl)cc(CNc2ncncc2-c2ccc3c(c2)OCO3)c1", "values": [{"measurement": "Potency", "setting": "HEK293", "result": "20.9 µM (active)"}]}
{"smiles": "CCCCC1C(=O)N(c2ccccc2)N(c2ccccc2)C1=O", "values": [{"measurement": "Potency", "setting": "GB4", "result": "12 µM (active)"}, {"measurement": "Potency", "setting": "HB3", "result": "inactive"}, {"measurement": "Potency", "setting": "ICS", "result": "11.2 µM (active)"}, {"measurement": "outcome", "setting": "JCK", "result": "inactive"}, {"measurement": "outcome", "setting": "PC15", "result": "inactive"}, {"measurement": "outcome", "setting": "PC49", "result": "inactive"}, {"measurement": "Potency", "setting": "SC27B", "result": "inactive"}, {"measurement": "Potency", "setting": "TAB113", "result": "inactive"}, {"measurement": "max response", "setting": "CRL-7250", "result": -3.59, "unit": "%"}, {"measurement": "max response", "setting": "HaCat", "result": -4.56, "unit": "%"}, {"measurement": "max response", "setting": "KB-3-1", "result": "0.189% and 30.8%"}]}
{"smiles": "CC(=NNC(=S)N1CCC1)c1ccccn1", "values": [{"measurement": "Potency", "setting": "HEK293", "result": "0.0042 µM (active)"}]}
{"smiles": "Nc1ncnc2c1nc(Cl)n2[C@@H]1O[C@H](CO)[C@@H](O)[C@@H]1O", "values": [{"measurement": "max response", "setting": "HEK293", "result": 0.527, "unit": "%"}, {"measurement": "Potency", "setting": "HaCat", "result": "14.8 µM (active)"}]}
{"smiles": "C=C1C(=O)OC2C=C(C)CCC=C(C)CCC12", "note": "(stereo not drawn)", "values": [{"measurement": "max response", "setting": "CRL-7250", "result": 0.517, "unit": "%"}, {"measurement": "outcome", "setting": "HaCat", "result": "inactive"}, {"measurement": "max response", "setting": "KB-3-1", "result": 2.36, "unit": "%"}]}
{"smiles": "COc1ccc(-c2oc3c(CC=C(C)C)c(OC4O[C@H](CO)[C@@H](O)[C@H](O)[C@@H]4O)cc(O)c3c(=O)c2OC2O[C@@H](C)[C@H](O)[C@@H](O)[C@@H]2O)cc1", "note": "(stereo partly drawn)", "values": [{"measurement": "Potency", "setting": "HEK293", "result": "18.7 µM (active)"}]}
{"smiles": "CNC(=O)c1ccccc1Sc1ccc2c(C=Cc3ccccn3)n[nH]c2c1", "values": [{"measurement": "Potency", "setting": "HEK293", "result": "14.8 µM (active)"}]}
{"smiles": "COC[C@@H](c1ccc(C(F)(F)F)cc1)N1CCN(C2(C)CCN(C(=O)c3c(C)ncnc3C)CC2)C[C@H]1C", "values": [{"measurement": "max response", "setting": "CRL-7250", "result": -6.4, "unit": "%"}, {"measurement": "max response", "setting": "HaCat", "result": -0.948, "unit": "%"}, {"measurement": "max response", "setting": "KB-3-1", "result": 5.03, "unit": "%"}]}
{"smiles": "COc1cc2c(cc1OC)CN(CCc1ccc(NC(=O)c3cc(OC)c(OC)cc3NC(=O)c3cnc4ccccc4c3)cc1)CC2", "values": [{"measurement": "Potency", "setting": "HEK293", "result": "11.4 µM (active)"}, {"measurement": "max response", "setting": "HEK293", "result": -20.5, "unit": "%"}, {"measurement": "max response", "setting": "HaCat", "result": -17.1, "unit": "%"}, {"measurement": "outcome", "setting": "KB-3-1", "result": "inactive"}]}
{"smiles": "CCC(=O)NC[C@H](Cc1ccc(OCCc2nc(-c3ccccc3)oc2C)cc1)NC(C)=CC(=O)c1ccc(C(F)(F)F)cc1", "values": [{"measurement": "max response", "setting": "CRL-7250", "result": -13.2, "unit": "%"}, {"measurement": "outcome", "setting": "KB-3-1", "result": "inactive"}]}
{"smiles": "O=c1cc(-c2ccc(O)cc2)oc2cc(O)cc(O)c12", "values": [{"measurement": "max response", "setting": "CRL-7250", "result": -23.1, "unit": "%"}, {"measurement": "max response", "setting": "HaCat", "result": -20, "unit": "%"}, {"measurement": "max response", "setting": "KB-3-1", "result": 3.99, "unit": "%"}]}
{"smiles": "O=C(O)c1ccc(-c2cc3cccnc3c(-c3ccc4nonc4c3)n2)cc1", "values": [{"measurement": "Potency", "setting": "HEK293", "result": "14.8 µM (active)"}, {"measurement": "outcome", "setting": "HaCat", "result": "inactive"}]}
{"smiles": "O=C(O)[C@H]1O[C@H](Oc2cc3oc(-c4ccccc4)cc(=O)c3c(O)c2O)[C@H](O)[C@@H](O)[C@H]1O", "values": [{"measurement": "max response", "setting": "CRL-7250", "result": -6.52, "unit": "%"}, {"measurement": "max response", "setting": "HaCat", "result": -7.89, "unit": "%"}, {"measurement": "max response", "setting": "KB-3-1", "result": 2.26, "unit": "%"}]}
